Test results taken from PubChem BioAssay (EPA / NIEHS).
Calls of active or inactive are those of the source. How the source made its calls: active means hit-call score of the fitted dose curve at least 0.9, where 1 is the maximum; inactive means score below 0.9.

Read-out: Interleukin-8 (IL8), CXCL8 (gene 3576)
Assay: BSK_LPS_IL8: BioMAP Diversity Plus: LPS Assay for Interleukin-8 (IL8) Biomarker Activity (AID 2283078)
Details: primary human HUVEC with PBMC; actives raise or lower the signal
How it was run: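 In this LPS system, chemical-treated human umbilical vein endothelium/PBMC co-cultures were harvested at 24 h for IL-8 ELISA.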

SMILES | outcome | AC50
c1ccc2occc2c1 | inactive | 
C#CC(O)C(CC)CCCC (configuration not stated) | inactive | 
NC=O | inactive | 
COC(=O)CCC(=O)OC | inactive | 
CCC(C)N(C)C(=O)c1cc2ccccc2c(-c2ccccc2Cl)n1 (configuration not stated) | inactive | 
CCN(CC)CCOc1ccc(C(=C(Cl)c2ccccc2)c2ccccc2)cc1 |  | 11.3 µM (active)
O=Cc1ccccc1C=O | inactive | 
CCCC[C@H]1CN(CC2CCOCC2)C(=O)OC12CCN(C1(C)CCN(C(=O)c3c(C)ncnc3C)CC1)CC2 | inactive | 
CCCCCCC(CCCCCCCCCCC(=O)OCC(COC(C)=O)OC(C)=O)OC(C)=O (configuration not stated) | inactive | 
O=C1c2c(O)cccc2Cc2cccc(O)c21 | inactive | 
CC(C)(O)c1ccc(CNC(=O)c2cccnc2Oc2ccc(F)cc2)cc1 | inactive | 
Cn1cnc2c1c(=O)[nH]c(=O)n2C | inactive | 
Oc1ccccc1O | inactive | 
CCCCCCCCCC[N+](C)(C)[O-] | inactive | 
O=C(N[C@@H](c1ccccc1)[C@@H]1CCCCN1)c1cccc(C(F)(F)F)c1Cl |  | 17.9 µM (active)
O=C1OC(c2ccc(O)cc2)(c2ccc(O)cc2)c2ccccc21 |  | 20 µM (active)
CC1=C(C)S(=O)(=O)CCS1(=O)=O | inactive | 
O=C(Oc1ccccc1)c1cccc(C(=O)Oc2ccccc2)c1 | inactive | 
CC(C)c1cccc(C(C)C)c1NC(=O)NS(=O)(=O)c1cc(C(C)(C)O)co1 |  | 0.152 µM (active)
Cc1ccc(-c2cc(C(F)(F)F)nn2-c2ccc(S(N)(=O)=O)cc2)cc1 |  | 35.6 µM (active)
OCC(CO)n1cnc(-c2ccc(F)cc2)c1-c1ccnc(Oc2ccccc2)n1 |  | 0.544 µM (active)
C=CCCCCCCCCCCCC | inactive | 
O=C(O)c1cccnc1 | inactive | 
Cc1occc(=O)c1O | inactive | 
CC(=O)O | inactive | 
CCCCC(CC)COC(=O)CCCCCCCC(=O)OCC(CC)CCCC (configuration not stated) | inactive | 
COc1ccc(OC(F)(F)F)cc1CN[C@H]1CCCN[C@H]1c1ccccc1 |  | 9.98 µM (active)
CSc1ccc(Oc2ccc(S(N)(=O)=O)cc2CN(C)C)cc1C | inactive | 
O=NO | inactive | 
C=CCc1ccc(OC)c(OC)c1 | inactive | 

Read-out: not listed separately
Assay: BSK_LPS_SRB: Viability Assessment in the BioMAP Diversity Plus: LPS Assay (AID 2283079);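 further: total protein by sulforhodamine B absorbance as a cytotoxicity measure; measured one day after compound addition; fitted in both directions against DMSO so loss or gain of signal counts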
Details: primary human HUVEC with PBMC
How it was run: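 Cytotoxicity endpoint in human endothelial–PBMC co-culture: 24 h exposure, then SRB (0.1%) staining, 560 nm read.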

SMILES | outcome | AC50
c1ccc2occc2c1 | inactive | 
C#CC(O)C(CC)CCCC (configuration not stated) | inactive | 
NC=O | inactive | 
COC(=O)CCC(=O)OC | inactive | 
CCC(C)N(C)C(=O)c1cc2ccccc2c(-c2ccccc2Cl)n1 (configuration not stated) | inactive | 
CCN(CC)CCOc1ccc(C(=C(Cl)c2ccccc2)c2ccccc2)cc1 |  | 10.4 µM (active)
O=Cc1ccccc1C=O | inactive | 
CCCC[C@H]1CN(CC2CCOCC2)C(=O)OC12CCN(C1(C)CCN(C(=O)c3c(C)ncnc3C)CC1)CC2 | inactive | 
CCCCCCC(CCCCCCCCCCC(=O)OCC(COC(C)=O)OC(C)=O)OC(C)=O (configuration not stated) | inactive | 
O=C1c2c(O)cccc2Cc2cccc(O)c21 | inactive | 
CC(C)(O)c1ccc(CNC(=O)c2cccnc2Oc2ccc(F)cc2)cc1 | inactive | 
Cn1cnc2c1c(=O)[nH]c(=O)n2C | inactive | 
Oc1ccccc1O |  | 7.37 µM (active)
CCCCCCCCCC[N+](C)(C)[O-] | inactive | 
O=C(N[C@@H](c1ccccc1)[C@@H]1CCCCN1)c1cccc(C(F)(F)F)c1Cl |  | 23.4 µM (active)
O=C1OC(c2ccc(O)cc2)(c2ccc(O)cc2)c2ccccc21 |  | 31.9 µM (active)
CC1=C(C)S(=O)(=O)CCS1(=O)=O | inactive | 
O=C(Oc1ccccc1)c1cccc(C(=O)Oc2ccccc2)c1 | inactive | 
CC(C)c1cccc(C(C)C)c1NC(=O)NS(=O)(=O)c1cc(C(C)(C)O)co1 | inactive | 
Cc1ccc(-c2cc(C(F)(F)F)nn2-c2ccc(S(N)(=O)=O)cc2)cc1 |  | 29.2 µM (active)
OCC(CO)n1cnc(-c2ccc(F)cc2)c1-c1ccnc(Oc2ccccc2)n1 | inactive | 
C=CCCCCCCCCCCCC | inactive | 
O=C(O)c1cccnc1 | inactive | 
Cc1occc(=O)c1O | inactive | 
CC(=O)O | inactive | 
CCCCC(CC)COC(=O)CCCCCCCC(=O)OCC(CC)CCCC (configuration not stated) | inactive | 
COc1ccc(OC(F)(F)F)cc1CN[C@H]1CCCN[C@H]1c1ccccc1 |  | 20 µM (active)
CSc1ccc(Oc2ccc(S(N)(=O)=O)cc2CN(C)C)cc1C | inactive | 
O=NO | inactive | 
C=CCc1ccc(OC)c(OC)c1 | inactive | 

Read-out: Interleukin-1 alpha (IL1a), IL1A (gene 3552)
Assay: BSK_LPS_IL1a: BioMAP Diversity Plus: LPS Assay for Interleukin-1 alpha (IL1a) Biomarker Activity (AID 2283080)
Details: primary human HUVEC with PBMC; actives raise or lower the signal
How it was run: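 Primary human HUVEC and PBMC co-culture stimulated with LPS is dosed and harvested at 24 h. Both increases and decreases in ELISA-measured IL-1a are scored relative to DMSO.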

SMILES | outcome | AC50
c1ccc2occc2c1 | inactive | 
NC=O | inactive | 
CCC(C)N(C)C(=O)c1cc2ccccc2c(-c2ccccc2Cl)n1 (configuration not stated) | inactive | 
CCN(CC)CCOc1ccc(C(=C(Cl)c2ccccc2)c2ccccc2)cc1 |  | 8.81 µM (active)
CCCCCCC(CCCCCCCCCCC(=O)OCC(COC(C)=O)OC(C)=O)OC(C)=O (configuration not stated) | inactive | 
O=C1c2c(O)cccc2Cc2cccc(O)c21 | inactive | 
CC(C)(O)c1ccc(CNC(=O)c2cccnc2Oc2ccc(F)cc2)cc1 | inactive | 
Cn1cnc2c1c(=O)[nH]c(=O)n2C | inactive | 
CCCCCCCCCC[N+](C)(C)[O-] | inactive | 
Cc1ccc(-c2cc(C(F)(F)F)nn2-c2ccc(S(N)(=O)=O)cc2)cc1 |  | 30.5 µM (active)
OCC(CO)n1cnc(-c2ccc(F)cc2)c1-c1ccnc(Oc2ccccc2)n1 |  | 0.148 µM (active)
C=CCCCCCCCCCCCC | inactive | 
O=C(O)c1cccnc1 | inactive | 
Cc1occc(=O)c1O | inactive | 
CCCCC(CC)COC(=O)CCCCCCCC(=O)OCC(CC)CCCC (configuration not stated) | inactive | 
COc1ccc(OC(F)(F)F)cc1CN[C@H]1CCCN[C@H]1c1ccccc1 | inactive | 
CSc1ccc(Oc2ccc(S(N)(=O)=O)cc2CN(C)C)cc1C | inactive | 
